# Reference: PubChem BioAssay (NCI)
# This is part of a sample that, as a whole, favours compounds with a hit. Of some 83,000 tested, about 20% had one in any assay.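 Cell lines were cultured in 96-well plates, exposed to a single compound concentration, and assessed for percent growth 48 hours later.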 Activity calls are given as the source filed them. The calls were made as follows: active = growth percent below 10; inactive = the rest.
# Test system: UACC-62 melanoma
# Test: NCI-60 one-dose screen, 48 h (100 = growth as untreated, 0 = no growth, -100 = all killed)
# Conditions: 10 µM unless noted
row,Structure (SMILES),growth
1,Fc1ccc(Nc2nc3nonc3nc2Nc2ccc(F)cc2)cc1,3.98% (active)
2,COc1cc(C2CC(c3ccc(Nc4nc(Nc5ccc(F)cc5)nc(Nc5ccc(Cl)cc5)n4)cc3)=NN2C(C)=O)cc(OC)c1OC (centres undefined),62% (inactive)
3,c1ccc2[nH]c(SSc3nc4ncncc4[nH]3)nc2c1,12.7% (inactive)
4,COc1cccc(CCC2CCCN(c3cc(C)nc(N)n3)C2)c1 (centres undefined),29.3% (inactive)
5,COc1cc(C2C=C(c3cccc(NC(C)=O)c3)Nc3ncnn32)cc(OC)c1OC (centres undefined),22.9% (inactive)
6,Cc1c(C(=O)O)nnn1-c1nccs1,96.2% (inactive)
7,CC(C)c1ccc(C(=O)OC(=O)c2ccc(C(C)C)cc2)cc1,99.4% (inactive)
8,c1ccc(-c2oc3ccccc3c2-c2ccccc2)cc1,80% (inactive)
9,C=CC(=O)Nc1cccc(C)c1Nc1cc(-c2cccnc2Cc2c(C)c(OC)cc(OC)c2C)ncn1,38% (inactive)
10,Clc1ccc2[nH]c3c(NCCCN4CCOCC4)ncnc3c2c1,80.1% (inactive)
11,CCCCCCCC/C=C\CCCCCCCC(=O)Oc1cccc2cccnc12,99.8% (inactive)
12,CCN(CC)CCCNC(=O)c1ccc(N)cc1O,97.9% (inactive)
13,CC(C)n1nc(C#Cc2cccc(O)c2)c2c(N)ncnc21,-88.9% (active)
14,CSc1ccc(Cl)c(C(=O)Nc2sccc2C(N)=O)c1,81.1% (inactive)
15,COc1ccc(NC(=O)c2cccc(-c3cc(=O)c4c(O)c(OC)c(OC)cc4o3)c2)cc1,81.1% (inactive)
16,CC(C)OCCCNCC(=O)Nc1ccc(S(=O)(=O)c2ccc(NC(=O)CNCCCOC(C)C)cc2)cc1,107% (inactive)
17,COc1cc(/C=C/C(=O)c2cccc(-n3cc(-c4ccccc4)[nH]c3=O)c2)cc(OC)c1OC,-86.3% (active)
18,C[C@@H]1C(=O)N(C[C@H](Cc2ccccc2)NC(=O)OCc2ccccc2)[C@]1(Cc1ccccc1)C(=O)OC(C)(C)C,51.9% (inactive)
19,Oc1ccccc1-c1nc2ccccn2c1NCCN1CCOCC1,95.3% (inactive)
20,COc1ccc(/C(C)=C(\c2ccc(Cl)cc2)c2ccc(OCCCN(C)C)cc2)cc1F,45.7% (inactive)

row,Structure (SMILES),growth
1,COc1cc2ccccc2cc1C(=O)NC(=S)Nc1ccc(-c2nc3ccccc3[nH]2)cc1,93% (inactive)
2,O=[N+]([O-])c1ccc2[nH]cc(-c3c4ccsc4cc4[nH]c5ccc([N+](=O)[O-])cc5c34)c2c1,14.5% (inactive)
3,CCOC(=O)c1nnn(C(Cc2ccccc2Cl)C(=O)OCC)c1C (centres undefined),99.9% (inactive)
4,Cc1nc(Nc2ccccn2)sc1C(=O)/C=C/c1ccc(Br)cc1,61.5% (inactive)
5,CN(C)c1ccc(/C=C/c2c(F)cccc2F)cc1,97.9% (inactive)
6,N#Cc1c(-c2ccc(C(F)(F)F)cc2)cc(N2CC(O)C2)n2c1nc1ccccc12,33.9% (inactive)
7,O=C1c2ccccc2C(=O)c2cc(Cn3cc[n+](Cc4ccc5ccccc5c4)c3)ccc21,61.1% (inactive)
8,O=C(CC12CC3CC(CC(C3)C1)C2)NCCOCCOCCOCCNC(=O)c1cc2c(o1)C(=O)c1ccccc1C2=O,-94.6% (active)
9,Oc1[nH]c2ccccc2c1/C=c1/cc2c(c(-c3ccc(F)cc3)n1)=Nc1ccccc1-2,-56% (active)
10,N#Cc1c(N)nc2c(nnn2-c2cccc(C(F)(F)F)c2)c1N,88.5% (inactive)
11,CN(C)CN1CCN(c2ccc3nc(-c4ccc5nc(-c6ccc(C(F)(F)F)cc6)[nH]c5c4)[nH]c3c2)CC1,44.8% (inactive)
12,COC(=O)Nc1nc2ccc(C(=O)C3CC3)cc2[nH]1,30.3% (inactive)
13,CC1(C)N=C(N)N=C(N)N1c1ccc(Cl)c(Cl)c1,27.4% (inactive)
14,O=C1NC(=S)S/C1=C\N1N=C(c2ccc(Cl)cc2)CC1c1ccc(F)cc1 (centres undefined),73.6% (inactive)
15,Cc1nc(Nc2ccc(NC(=S)Nc3ccccc3)cc2)nc2nc(Nc3ccc(S(=O)(=O)O)cc3)[nH]c(=O)c12,105% (inactive)
16,CCOc1cc(N)ccc1C(=O)NCCCN(CC)CC,95.5% (inactive)
17,NC(N)=N/N=C(/c1ccccc1)c1ccccc1F,20.2% (inactive)
18,CC(c1ccc(-n2cccn2)cc1)c1cnc(N2CCc3ccc(C(N)=O)cc3C2)s1 (centres undefined),57.3% (inactive)
19,CC(/C=N/NC(=O)c1cc(-c2ccco2)[nH]n1)=C\c1ccccc1,94% (inactive)
